Screening results: PubChem, National Center for Advancing Translational Sciences (NCATS)
Most compounds without a hit are left out; they make up all but 2.2% or so of the library.
Giardia killer: Giardia lamblia killing; Giardia lamblia trophozoite viability; activity change, % at 7.66 µM, hits read low; hit rate 0.15% among 340,000; in the data active means activity change below about -80%; inconclusive means between about -30% and that limit;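 further: parasites exposed to compound for two days anaerobically before the ATP read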
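Giardia lamblia trophozoites (100 cells/well) were incubated with compounds for 48 h at 37 deg C under anaerobic conditions. Viability was read as ATP content by one-step luminescence after 15-30 min at room temperature.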
mIDH1 inhibitor: inhibitors of human mutant IDH1 R132H. O75874. IDH1-R132H enzyme, NADPH consumption, diaphorase/resazurin fluorescence. Potency, µM (series often up to 76.6 µM), actives largely listed as inhibitors. hit rate 0.093% among 390,000. AID 602179; further: nearly all actives have a fitted effect of over 65% in size
Target sequence (O75874 whole entry R132H, stated change not applied): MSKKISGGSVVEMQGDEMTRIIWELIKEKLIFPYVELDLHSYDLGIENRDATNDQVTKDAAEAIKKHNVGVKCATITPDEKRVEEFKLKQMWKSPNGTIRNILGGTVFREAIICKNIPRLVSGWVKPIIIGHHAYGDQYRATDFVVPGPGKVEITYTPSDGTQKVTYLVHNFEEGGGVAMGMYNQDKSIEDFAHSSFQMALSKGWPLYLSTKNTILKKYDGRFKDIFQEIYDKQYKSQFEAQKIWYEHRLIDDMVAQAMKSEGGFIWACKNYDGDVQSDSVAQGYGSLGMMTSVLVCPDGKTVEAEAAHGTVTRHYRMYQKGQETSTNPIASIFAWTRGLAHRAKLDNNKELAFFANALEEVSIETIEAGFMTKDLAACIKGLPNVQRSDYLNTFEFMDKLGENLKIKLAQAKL
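IDH1-R132H (0.5 ug/mL) preincubated 30 min with compound, then NADPH (0.016 mM) and alpha-KG (2 mM) added; 80 min at RT, pH 7.5. Remaining NADPH coupled via diaphorase/resazurin to fluorescence (540/590 nm); concentration-response curves normalized to no-enzyme control.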
IL-2 act: activates IL-2 in a cell-based reporter assay. IL-2 activation reporter assay, cell-based qHTS; stimulated with anti-CD3/CD4/CD28 beads; in transgenic mouse T cells. hit rate 0.065% among 360,000. activation, % (series mostly up to about 46 µM); in the data active means activation above about 50%; inconclusive means mostly about 30% to 49%
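Unstimulated transgenic mouse T cells; 60-min compound exposure; bead-based TCR/CD4/CD28 stimulation; 18 h culture, 37 degrees C; dual fluorescence (EGFP, DsRed) plate cytometry.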
TrxR1 substrate: rat thioredoxin reductase 1 substrate activity. O89049. purified TrxR1 substrate turnover, NADPH consumption readout. Potency, µM (titrated, usually from 114 µM). hit rate 0.01% among 390,000; further: nearly all actives have a fitted effect of over 50% in size
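Rat TrxR1, dispensed at 90 nM, was prereduced with 400 uM NADPH (final) for 5 min at ~22 deg C, then incubated with compound 15 min before 400 uM selenite. A first-read NADPH fluorescence drop versus no-compound background flagged substrates.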
rTrxR1 inhibitor: inhibitors of rat thioredoxin reductase 1. recombinant rTrxR1, NADPH fluorescence consumption, selenite substrate. Potency, µM (titrated, usually from 114 µM), actives largely listed as inhibitors. O89049. hit rate 1% among 390,000; further: nearly all actives have a fitted effect of over 65% in size
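Rat TrxR1 (90 nM in the dispensed reagent) was pre-reduced with 400 uM NADPH for 5 min at room temperature, then incubated with compound for 15 min. After 400 uM selenite was added, NADPH fluorescence (Ex 340/Em 450 nm) was followed for 8 min.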
BRCA1 expr act: activators of BRCA1 expression; MCF7-BRCA1-FFLuc reporter, luminescence, 48 h; response scale: scaled: vehicle 0%, 10 µM genistein 100%; Potency, µM (top dose mostly 46.1 µM), most hits filed as activators; hit rate 1.1% among 380,000; further: nearly all actives have a fitted effect of over 80% in size
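Using MCF7 cells harboring a BRCA1 firefly luciferase reporter, plated 2 h before compound pinning, the screen measured luminescence after 48 h incubation. Responses were normalized to DMSO and 10 microM genistein, then fitted for concentration-effect.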
IDH1 autofl: counter-screen for mutant IDH1 inhibitors: fluorescence interference | Resorufin detection reagent fluorescence interference, cell-free | shares compounds with mIDH1 inhibitor | 750 tested, under 10 active | inhibition of signal, % at 51.2 µM | AID 623980
IDH1 WT: wild-type IDH1 (human) inhibition counterscreen. Potency, µM (doses to about 115 µM), usual class: inhibitors. hit rate 9% among 750. WT IDH1 enzyme, NADPH diaphorase/resazurin fluorescence. AID 623995. shares compounds with mIDH1 inhibitor; further: nearly all actives have a fitted effect of over 55% in size
Target sequence (O75874 whole entry, looked up): as the sequence (O75874 whole entry R132H, stated change not applied) above, with H132R counted along it
IDH1 R132H conf: inhibits human mutant IDH1 enzyme in cherrypick confirmation; shares compounds with mIDH1 inhibitor; IDH1 R132H enzyme, NADPH diaphorase/resazurin fluorescence; Potency, µM (series often up to 76.6 µM), usual class: inhibitors; hit rate 83% among 750; further: nearly all actives have a fitted effect of over 50% in size
Each line names hits and unclear results; the compound was inactive in the other large screens (follow-up assays come after a bar, where shown). Unless noted, the call rests on the fitted dose curve; in most records, active means well fitted curve in the direction sought with a large enough effect; inconclusive means small, poorly fitted or top-dose-only effect, or another doubt; inactive means no such curve, though single readings can be large; an effect the other way counts as inactive or inconclusive.

Cc1cccc(N(C(=O)c2snc(C(N)=O)c2N)C(C(=O)NCc2ccccc2)c2ccncc2)c1 (configuration not stated)	mIDH1 inhibitor inconclusive | IDH1 autofl inactive | IDH1 WT inactive | IDH1 R132H conf 35.5µM
COCCCNC(=S)NNC(=O)c1ccc(C(C)(C)C)cc1	none
O=C(N/N=C/c1ccc([N+](=O)[O-])o1)c1ccncc1	none
COc1ccc(C)cc1N(C(=O)c1snc(C(N)=O)c1N)C(C(=O)NC1CCCCC1)c1ccc(C)o1 (configuration not stated)	mIDH1 inhibitor inconclusive | IDH1 autofl inactive | IDH1 WT inactive | IDH1 R132H conf 14.1µM
COc1ccc(/C=C/C(=O)NC(=S)Nc2ccc(S(=O)(=O)Nc3cc(OC)ncn3)cc2)cc1	mIDH1 inhibitor inconclusive | IDH1 autofl inactive | IDH1 WT 40µM | IDH1 R132H conf 5µM
CC[C@]12c3[nH]c4cc(CCC(=O)N(C)C)ccc4c3CCN1C(=O)[C@@H](CC(=O)NC/C=C(\C)CCC=C(C)C)C[C@@H]2C(=O)N1CCN(C(=O)c2ccco2)CC1	mIDH1 inhibitor inconclusive | IDH1 autofl inactive | IDH1 WT inactive | IDH1 R132H conf 31.6µM
CCCCOc1ccc(/C=N/NC(=S)Nc2cccc(C)c2C)cc1	mIDH1 inhibitor inconclusive | IDH1 autofl inactive | IDH1 WT inactive | IDH1 R132H conf 11.2µM
CCc1ccccc1NC(=O)C1(C)Cc2ccccc2C(=O)O1 (configuration not stated)	none (no result: Giardia killer, IL-2 act)
CC(C)(C)c1ccc(C(=O)CCCN2CCC(OC(c3ccccc3)c3ccccc3)CC2)cc1	rTrxR1 inhibitor inconclusive (no result: Giardia killer, mIDH1 inhibitor, IL-2 act, BRCA1 expr act)
CCCCn1cc(S(=O)(=O)c2ccc(CC)cc2)c(=O)c2cc(F)c(N3CCOCC3)cc21	none (no result: Giardia killer, IL-2 act, BRCA1 expr act)
CCc1ccc(NC(=O)CSc2nc3ncccc3[nH]2)cc1	none (no result: Giardia killer, IL-2 act, BRCA1 expr act)
Cc1nc2c(C(=O)N(C)Cc3ccccc3)c[nH]n2c(=O)c1Cc1ccc(Cl)cc1	none (no result: Giardia killer, IL-2 act)
NC(=O)CSc1oc(-c2ccco2)nc1S(=O)(=O)c1ccc(Cl)cc1	rTrxR1 inhibitor inconclusive
Brc1cccc[n+]1CCCC[n+]1ccccc1Br	rTrxR1 inhibitor inconclusive (no result: Giardia killer, mIDH1 inhibitor, IL-2 act)
C[C@@H]1CN([C@H](C)CO)S(=O)(=O)c2ccc(C#Cc3ccccc3F)cc2O[C@H]1CN(C)C(=O)c1ccc2c(c1)OCO2	mIDH1 inhibitor inconclusive (no result: Giardia killer, TrxR1 substrate, rTrxR1 inhibitor) | IDH1 autofl inactive | IDH1 WT inactive | IDH1 R132H conf 5.6µM
CCOc1ccc(-n2c(SCC(=O)Nc3cc(C)ccc3C)nc3c([nH]c4ccccc43)c2=O)cc1	none (no result: Giardia killer, IL-2 act)
Nc1c(C(=O)NCc2ccccc2)sc2nc(N3CCOCC3)c3c(c12)CCCC3	mIDH1 inhibitor inconclusive | IDH1 autofl inactive | IDH1 WT inconclusive | IDH1 R132H conf 7.94µM
CCCOC(=O)CSC1=C(C#N)C(c2ccccc2OCC)C(C#N)C(=O)N1 (configuration not stated)	mIDH1 inhibitor inconclusive | IDH1 autofl inactive | IDH1 WT inactive | IDH1 R132H conf 45µM
